# p53null 32C tox: p53 null cell cytotoxicity, permissive temperature; H1299-neo p53 null cells, ATP luminescence, 24 h, 32C; Potency, µM (doses to about 46.1 µM), for inactives: at the highest dose activity change, negative = cytotoxicity, hits mostly cytotoxic; hit rate 0.62% among 55,000;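 also: potency is read from the fitted curve at half-maximal effect; 0% = DMSO only and -100% = full killing by 100 µM tamoxifen; nearly all actives have a fitted effect of over 55% in size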
#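 H1299-neo (p53 null) cells, 600/well, treated 24 h at 32C with compound up to 46 uM; ATPlite luminescence viability, normalized to DMSO and 100 uM tamoxifen; AC50 by Hill fit.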
# p53null 39C tox: kills p53 null cells at the nonpermissive temperature; Potency, µM (doses to about 46.1 µM), inactives show top-dose activity, negative = cell killing, hits mostly cytotoxic; AID 904; hit rate 0.97% among 55,000; H1299 p53-null (neo) cells, 39C, ATPlite viability, 24 h;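 also: potency is read from the fitted curve at half-maximal effect; 0% = DMSO only and -100% = full killing by 100 µM tamoxifen; nearly all actives have a fitted effect of over 50% in size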
#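 Temperature-shift cytotoxicity format: compound titrations on p53-null or A138V-expressing H1299 cells held 24 hr at 39C, cell ATP then measured, AC50 from Hill model.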
# NTMT1 inh: NTMT1 methyltransferase inhibition | NTMT1 MTase-Glo SAH luminescence, purified enzyme | Q9BV86 | Potency, µM (doses to about 114 µM), inactives show at the highest dose activity change, negative = inhibition, actives largely listed as inhibitors | hit rate 2.5% among 59,000;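 also: potency is read from the fitted curve at half-maximal effect; plate controls were DMSO vehicle for no effect and no enzyme for full effect; nearly all actives have a fitted effect of over 65% in size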
# Target sequence (Q9BV86 whole entry, looked up): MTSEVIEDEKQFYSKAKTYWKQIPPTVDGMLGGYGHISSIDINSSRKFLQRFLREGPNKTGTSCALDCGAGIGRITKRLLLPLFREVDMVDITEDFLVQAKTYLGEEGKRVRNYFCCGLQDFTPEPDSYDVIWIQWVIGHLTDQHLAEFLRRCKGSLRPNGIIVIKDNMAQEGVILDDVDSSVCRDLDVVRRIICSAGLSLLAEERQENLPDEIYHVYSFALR
# FH mod: Identification of activators of human fumarate hydratase by quantitative high-throughput screening | FH coupled MDH/diaphorase resazurin fluorescence, 15 min | Potency, µM (highest dose often 79.9 µM), for inactives: at the top dose activity change, negative = inhibition, actives largely listed as inhibitors | hit rate 0.22% among 54,000 | AID 1347055, 2019; also: potency is read from the fitted curve at half-maximal effect; % is scaled to controls: 0 for no effect and ±100 for the full control effect; the screen sought activators but most active calls are inhibition curves; nearly all actives have a fitted effect of over 45% in size
# GPR32 ag: activates human resolvin D1 receptor GPR32 | activation, % at 76.9 µM | hit rate 2.5% among 48,000 | CHO-K1 GPR32 beta-arrestin PathHunter luminescence, 90 min; zero percent set by DMSO-only wells;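 active = activation of at least 60% and not above a set upper limit, about 1 call in 100 departs from these limits; inconclusive = activation of 40% to 60%, or above that upper limit; inactive = activation under 40%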; also: 0% is about no effect
# Target sequence (O75388 whole entry, looked up): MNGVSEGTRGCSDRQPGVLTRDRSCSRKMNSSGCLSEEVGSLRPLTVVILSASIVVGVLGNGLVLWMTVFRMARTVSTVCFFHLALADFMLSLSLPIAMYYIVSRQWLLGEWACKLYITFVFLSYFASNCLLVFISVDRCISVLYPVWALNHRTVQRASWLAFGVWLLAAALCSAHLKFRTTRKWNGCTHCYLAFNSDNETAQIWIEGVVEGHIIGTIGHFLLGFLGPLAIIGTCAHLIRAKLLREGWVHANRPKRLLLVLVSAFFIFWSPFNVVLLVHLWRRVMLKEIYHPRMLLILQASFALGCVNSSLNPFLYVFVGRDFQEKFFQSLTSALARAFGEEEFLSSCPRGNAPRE
#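 PathHunter beta-arrestin recruitment in CHO-K1 cells stably expressing ProLink-tagged GPR32. Cells were exposed to compound for 90 min at 37 C, then chemiluminescence was read after 1 h detection at ambient temperature; DMSO served as basal control.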
# GALC G270D act: galactocerebrosidase G270D activity enhancement, cell-based; AID 1159614; P54803; Potency, µM (series often up to 57.5 µM), usual class: activators; 145M-Twi-hGALC-G270D cells, HMU-beta-Gal fluorescence, 48 h; hit rate 0.1% among 45,000; also: potency is read from the fitted curve at half-maximal effect; 0% is about no effect; nearly all actives have a fitted effect of over 65% in size
#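 qHTS, 1536-well; 145M-Twi-hGALC-G270D cells (WT line also made) in DMEM/F12 + 10% FBS; compound incubation on live cells; HMU-β-gal 0.1 mM final, pH 5.2, NaTC; carbonate stop; fluorescence increase = enhanced residual activity.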
# * hit, by the source's call; i = inactive; u = inconclusive; x = no result given; ! = not active in a repeat; [ ] = dose if it differs, or a comment. Only some compounds are listed: those with a hit (about 3.9% of all), similar ones and a draw of the others. Unless noted, calls follow the shape of the dose curve; as a rule, active = well fitted curve in the direction sought with a large enough effect; inconclusive = small, poorly fitted or top-dose-only effect, or another doubt; inactive = no such curve, though single readings can be large; an effect the other way counts as inactive or inconclusive.
SMILES,p53null 32C tox,p53null 39C tox,NTMT1 inh,FH mod,GPR32 ag,GALC G270D act
FC(F)(F)c1ccc(-c2nc(-c3nnc4n3CCCCC4)c(C(F)(F)F)o2)cc1,x,x,-24%[57.5 µM],x,x,x
Nc1cc(C(F)(F)F)ccc1S,x,x,8.9µM*,-19%[53.3 µM],31,i
COc1cc2[nH]c(=O)n(CCCC(=O)N3CCN(c4cccc(C(F)(F)F)c4)CC3)c(=O)c2cc1OC,16%,0%,u,-13%,0,i
O=C(NCc1ccc(OC(F)(F)F)cc1)C1c2c(F)cccc2C(=O)N1CCc1ccccn1 (stereo not drawn),x,x,2%[57.5 µM],-3%,x,x
CC(NCc1ccc(OCc2cccc(F)c2)cc1)C(N)=O (stereo not drawn),x,x,0%[57.5 µM],4%,x,x
CC(=O)O[C@]1(C(C)=O)CC[C@H]2[C@@H]3CCC4=CC(=O)CCC4=C3[C@@H](c3ccc(N(C)C)cc3)C[C@@]21C,x,x,1%[57.5 µM],-4%,x,x
COc1ccccc1NC(=O)CSc1nnc2c(n1)[nH]c1ccccc12,-8%,-12%,13%,u,4,i
CCOC(=O)c1cccc(Nc2c3c(nc4ccccc24)CCC3)c1,30%,u,0%,-18%,78*,i
COC(=O)c1ccc(NC(=O)CCc2c(C)nc3c(c2C)c(=O)n(C)c(=O)n3C)cc1,1%,5%,3%,1%,-8,i
Cc1cccc(NC(=O)c2c(NC(=O)C(F)(F)F)sc3c2CCCCC3)c1,-8%,u,10µM*,u,45,i
CCCOc1ccc(CC2C(=O)Nc3ccc(Br)cc32)cc1 (stereo not drawn),u,15%,-9%,u,78*,i
CCC(=O)C1=C(c2ccc(C)cc2)N(C(=O)CC)n2c(nnc2C2CCCCC2)S1,6%,-9%,-3%,-1%,-39,i
CCC(C)NC(=O)c1ccc2c(c1)nc1n2CCCCC1 (stereo not drawn),u,5µM*,-3%,-9%,-13,i
CCc1nn(CC(=O)NCc2ccccc2)c(=O)c2cccn12,-7%,25µM*,-3%,2%,-5,i
Cc1ccc(OCC(=O)NCC(c2ccc(Cl)cc2)N2CCCCC2)cc1 (stereo not drawn),-2%,-8%,79µM*,-7%,-12,i
CC(C)=CCC[C@](C)(O[C@@H]1O[C@H](CO[C@@H]2OC[C@H](O)[C@H](O)[C@H]2O)[C@@H](O)[C@H](O)[C@H]1O)[C@H]1CC[C@]2(C)[C@@H]1[C@H](O)C[C@@H]1[C@@]3(C)CC[C@H](O[C@@H]4O[C@H](CO)[C@@H](O)[C@H](O)[C@H]4O[C@@H]4O[C@H](CO)[C@@H](O)[C@H](O)[C@H]4O)C(C)(C)[C@@H]3CC[C@]12C,x,x,12%[29.8 µM],3%[53.3 µM],x,x
CSc1cccc(-n2nnc(-c3nsc(NC(=O)c4cccs4)n3)c2C)c1,-6%,u,9%,-33%,-10,i
CN1CCN(c2nn3c(=O)c4ccccc4nc3s2)CC1,x,x,-19%,x,x,x
CC(C)NCC(O)COc1cccc2ccccc12 (stereo not drawn),x,x,x,-9%[53.3 µM],1,x
CCOc1ccc(Nc2oc(-c3ccc(COc4ccc(C)cc4)o3)nc2C#N)cc1,-21%,-12%,5%,-2%,67*,i
CCc1ccc(CNCc2c(C(=O)O)n(Cc3ccc(C)cc3)c3cc(C)ccc23)cc1,36%,u,-11%,u,33,i
O=C(NCc1cccs1)c1ccc(Cn2c(SCc3ccccc3)nc3cccnc32)cc1,u,u,-27%,-15%,-3,i
COc1cccc(NC(=O)c2c(C)oc3nc(C)nc(N4CCCC4)c23)c1,8%,-9%,89µM*,3%,-11,i
CCOC(=O)c1c(C)[nH]c(C)c1S(=O)(=O)N(C)CC(=O)NCc1cccc(Br)c1,-1%,-5%,-20%,-2%,101*,i
CC(=O)Nc1ccc(NC(=O)CN(C)S(=O)(=O)c2ccc3c(c2)CCCC(=O)N3)cc1,5%,-14%,5%,-1%,19,i
SMILES,p53null 32C tox,p53null 39C tox,NTMT1 inh,FH mod,GPR32 ag,GALC G270D act
Cc1ccc(NC(=O)c2c(NC(=O)C(F)(F)F)sc3c2CCCCC3)cc1,u,u,-25%,u,62*,i
Fc1ccc(-c2noc(CCCCSc3nnc(-c4cccc5ccccc45)o3)n2)cc1,x,x,1%,x,x,x
Cc1ccc(-n2ncc3c(NC4CCCCC4)ncnc32)cc1C,-16%,-4%,18%,-5%,4,i
CCOc1ccc(NC(=O)CSc2nnc(CNC(=O)C34CC5CC(CC(C5)C3)C4)n2CC)cc1,1%,-2%,89µM*,-7%,13,i
O=C(NC1CC1)c1ccc(Cn2c(SCc3ccc(F)cc3)nc3cccnc32)cc1,u,u,-2%,-5%,63*,i
CCC(C)Cn1c(/C=C/c2ccccc2)nc2ccccc21 (stereo not drawn),u,10µM*,-18%,-15%,u,i
CCOC(=O)c1c(C)oc2c(Cl)cc(NS(=O)(=O)c3ccc(Cl)c(C)c3)cc12,58%,5µM*,8%,u,31,i
COc1cccc(CNC(=O)Cn2c(SCC(=O)Nc3ccc(C)c(C)c3)nc3ccccc32)c1,u,u,u,13%,113*,i
Nc1nc(NCc2ccc(-c3cccnc3)cc2)c2ccccc2n1,x,x,-3%[57.5 µM],x,x,x
O=C(COc1ccc(F)cc1)OCc1cc(=O)n2nc(C3CC3)sc2n1,-5%,-14%,5%,25%,97*,i
COc1ccc(-c2nn(-c3ccc(F)cc3)c3c2cnc2cc4c(cc23)OCO4)cc1,-4%,u,3%,-2%,0,i
COc1ccc(CCC(=O)NCCc2nc3ccccc3n2CCOc2ccc(C)cc2)cc1,x,x,-26%,x,x,x
CCCN(CCC)C(=O)Cn1c(=O)n(-c2ccc(CC)cc2)c(=O)c2c3c(sc21)CCC3,23%,15%,89µM*,-11%,-14,i
CCOC(=O)N1CCc2c(sc(NCc3sccc3C)c2C(=O)Nc2ccccc2OCC)C1,31%,7%,-16%,-20%,63*,i
Cc1oc2ccc(O)c(CN(C)Cc3ccccc3)c2c1C(=O)Nc1cccc(C(F)(F)F)c1,17%,22µM*,-5%,u,18,i

# Screens: PubChem, National Center for Advancing Translational Sciences (NCATS)
